Measured values: PubChem BioAssay (NCATS)
Several values for one entry are separate records, joined by “and”; a condition that tells them apart may be missing. Equal values may be shown once. Inconclusive results are not listed. A number with no mark means an inactive call. Activity calls are given as the source filed them. Calls follow the shape of the dose curve; as a rule, active = well fitted activation curve with a large enough effect; inconclusive = small, poorly fitted or top-dose-only effect; inactive = no such curve, though single readings can be large or run the other way.
Potency is read from the fitted curve at half-maximal effect.

Each compound was assayed against Cellular tumor antigen p53 (Homo sapiens) (UniProt P04637) (assay: Primary qHTS for small molecule compounds that upregulate eGFP-tagged delta133p53alpha (in N-terminal) cells. (AID 2060322; also: nearly all actives have a fitted effect of over 75% in size;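 as to activation: series mostly up to about 56 µM; 0% = DMSO vehicle and 100% = reference activator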)). Settings: NCI-H358 eGFP-delta133p53alpha fluorescence, 24 h; activation: stronger effect = higher value.
Cellular tumor antigen p53 (Homo sapiens), sequence (P04637 whole entry, looked up): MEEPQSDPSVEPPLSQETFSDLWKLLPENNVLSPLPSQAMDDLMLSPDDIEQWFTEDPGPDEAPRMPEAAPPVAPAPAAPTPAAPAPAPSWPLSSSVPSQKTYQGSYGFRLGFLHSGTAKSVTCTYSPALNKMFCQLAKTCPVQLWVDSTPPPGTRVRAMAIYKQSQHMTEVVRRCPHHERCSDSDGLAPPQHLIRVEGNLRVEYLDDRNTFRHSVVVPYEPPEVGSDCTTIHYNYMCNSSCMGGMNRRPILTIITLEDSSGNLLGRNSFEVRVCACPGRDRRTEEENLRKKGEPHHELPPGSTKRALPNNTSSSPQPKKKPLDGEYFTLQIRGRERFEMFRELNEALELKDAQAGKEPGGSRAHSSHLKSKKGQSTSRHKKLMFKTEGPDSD
In short: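 NCI-H358 cells pre-induced 24 h with 10 ng/ml doxycycline to express N-terminal eGFP-delta133p53alpha, then dosed 24 h at 37C without doxycycline; fixed, Hoechst-stained, GFP intensity by laser scanning cytometry, normalized to DMSO (0%) and 57.5 uM 5-azacytidine (100%).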
Compound `O=C1NC(c2ccccc2)(c2ccccc2)C(=O)N1COP(=O)(O)O` has an activation of -11.9%. For `Cc1c(N(C)CS(=O)(=O)O)c(=O)n(-c2ccccc2)n1C`, the activation was -7.34%. For `N=C(N)N`, the activation was 7.34%. Compound `CN(C)CCOc1ccc(C(=C(CCCl)c2ccccc2)c2ccccc2)cc1` has an activation of 17.8%. `C#C[C@]1(O)CC[C@@H]2[C@@H]3CCC4=CC(=O)CC[C@@H]4[C@H]3CC[C@@]21CC` was tested, and the activation was 25.3%. With `CC(=O)OC[C@H]1O[C@@H](OC(C)=O)[C@H](OC(C)=O)[C@@H]1OC(C)=O` the activation was 28.8%. With `CCN(CC)C(=O)/C(C#N)=C/c1cc(O)c(O)c([N+](=O)[O-])c1` the activation was -3.95%. In the case of `CC1(C)OC2=C(C(=O)c3ccccc3C2=O)[C@H](NCc2ccccc2)[C@H]1O`, the Potency is reported as 24.3 µM (active). In the case of `CCCc1c2oc(C(=O)O)cc(=O)c2cc2c(=O)cc(C(=O)O)n(CC)c12`, the activation is reported as -10%. `C=CCN1C[C@H](C(=O)N(CCCN(C)C)C(=O)NCC)C[C@@H]2c3cccc4[nH]cc(c34)C[C@H]21` was tested, and the activation was -8.37%. For `OCCOCCN1CCN(C(c2ccccc2)c2ccc(Cl)cc2)CC1` (stereo not given), the activation was 8.47%. `CCCCCCCCCCCCCCCCCCN(C)C` showed an activation of -22.6%. In the case of `COc1ccc(S(=O)(=O)ON=C2C=C(C)C(=O)C(C)=C2)cc1`, the Potency is reported as 34.3 µM (active). For `NC(=O)NNc1ccccc1`, the activation was 0.565%. `Cc1cc(=O)[nH]c(=S)[nH]1` showed an activation of 19.2%. `CCOc1ccccc1C(N)=O` showed an activation of -11.9%. With `Cc1c[nH]c(C=C2C(=O)Nc3ccccc32)c1CCC(=O)O` the Potency was 24.3 µM (active). With `Cc1cccc(C)c1OCC(=O)N[C@@H](Cc1ccccc1)[C@@H](O)C[C@H](Cc1ccccc1)NC(=O)[C@H](C(C)C)N1CCCNC1=O` the activation was -5.4% and 28.8%. `O=c1cc[nH]c(=S)[nH]1` showed an activation of 7.34%. `C[C@H](NCc1ccc(OCc2cccc(F)c2)cc1)C(N)=O` was tested, and the Potency was 24.3 µM (active). `NC(=O)NC(=O)Cc1ccccc1` gave an activation of -10%. `OCCN1C[C@H](O)[C@@H](O)[C@H](O)[C@@H]1CO` showed an activation of 24.9%. `CC(C)OC(=O)OCOP(=O)(CO[C@H](C)Cn1cnc2c(N)ncnc21)OCOC(=O)OC(C)C` was tested, and the activation was -1.51% and -14.1%. In the case of `CCOc1ccccc1OCC1CNCCO1` (stereo not given), the activation is reported as -17.6%. For `N=C1SC(=Cc2ccc(-c3ccc4c(c3)C(=O)NC4=O)o2)C(=O)N1c1ccc(Br)cc1`, the activation was 54.1%. `CCOC(=O)O[C@]1(C(=O)OCCl)CC[C@@H]2[C@H]3CCC4=CC(=O)C=C[C@]4(C)[C@@H]3[C@@H](O)C[C@@]21C` was tested, and the activation was -2.28%. With `NC(=O)N/N=C/c1ccc([N+](=O)[O-])o1` the activation was 16.7% and -23.4%. `COC(=O)c1cc(Cl)ccc1NS(=O)(=O)C(F)(F)F` gave an activation of 8.47%. `C[C@@]12C[C@@]3(O)O[C@@H](O1)[C@]1(COC(=O)c4ccccc4)[C@@H]3C[C@@]12O[C@@H]1O[C@H](CO)[C@@H](O)[C@H](O)[C@@H]1O` showed an activation of 35.7%. `O=C(CN1C(=O)C2(CCCC2)NCC1c1cc(F)cc(F)c1)Nc1ccc2c(c1)CC1(C2)C(=O)Nc2ncccc21` (stereo not given) was tested, and the activation was 0.477%. With `CC(NN)c1ccccc1` (stereo not given) the activation was 6.69%. Compound `Cc1cc2c(OCC(CNC(C)(C)C)OC(=O)c3ccccc3)cccc2[nH]1` (stereo not given) has an activation of 9.6%. In the case of `CC[C@H](c1ccc(O)cc1)[C@@H](CC)c1ccc(O)cc1`, the Potency is reported as 12.3 µM (active). For `O=C(O)c1cc(=O)c2ccccc2o1`, the activation was 2.51%. In the case of `C[C@]12C=CC(=O)N[C@@H]1CC[C@H]1[C@H]3CC[C@@H](C(=O)Nc4cc(C(F)(F)F)ccc4C(F)(F)F)[C@@]3(C)CC[C@@H]12`, the activation is reported as 9.28%. `CC(=O)Oc1ccc(C2(c3ccc(OC(C)=O)cc3)C(=O)Nc3ccccc32)cc1` gave an activation of -31.1%. In the case of `CN1C(=O)CC(C)(c2ccccc2)C1=O` (stereo not given), the activation is reported as 23.4%. `NCc1ccccc1Sc1ccccc1CO` was tested, and the activation was 15.3%. `Cc1cn([C@@H]2O[C@H](CO)[C@@H](O)[C@H]2F)c(=O)[nH]c1=O` showed an activation of 5.67%. Compound `O=C1[C@H]2CCCC[C@H]2C(=O)N1CCCCN1CCN(c2nsc3ccccc23)CC1` has an activation of 10.7%.
